Assay results from PubChem BioAssay (Tox21).
Results filed as inconclusive are left out. Where a call stands in place of a potency, no number is given. Activity calls are given as the source filed them. Calls follow the shape of the full dose curve.

Assay: qHTS assay to identify small molecule agonists of the hypoxia (HIF-1) signaling pathway - cell viability counter screen (AID 1224844); also: nearly all actives have a fitted effect of over 50% in size
Details: HRE-bla ME-180 viability, CellTiter-Glo luminescence, 17 h; series mostly up to 76.8 µM
Excerpt: National Center for Advancing Translational Sciences [NCATS]
NIH Chemical Genomics Center [NCGC]
U.S. Environmental Protection Agency [EPA]
National Institutes of Environmental Health Sciences [NIEHS]
National Toxicology Program [NTP]
U.S. Food and Drug Administration [FDA]
Hypoxia-inducible factor-1 (HIF-1) is the major hypoxia-regulated transcription factor that controls cellular responses to low oxygen concentration. HIF-1 is composed of two subunits: hypoxia responsive HIF-1-alpha and constitutively expressed HIF-1-beta, which is also known as aryl hydrocarbon receptor nuclear translocator. During hypoxic conditions, HIF-1-alpha heterodimerizes with HIF-1-beta and translocates into the nucleus where the HIF-1 complex binds to the hypoxia-response element (HRE) and activates expression of target genes such as VEGF (vascular endothelial growth factor). The HIF-1 pathway is essential to normal growth and development, and is involved in the pathophysiology of cancer, inflammation, and ischemia.
Using a beta-lactamase reporter-gene under control of the hypoxia response element, a cell-based assay [CellSensor(TM) HRE-bla ME-180 from Life Technologies, Carlsbad, CA] was used to measure hypoxia-induced signaling. Tox21 10K library compounds were measured for their ability to induce the reporter gene activity. The cytotoxicity of the Tox21 compound library against HRE-bla ME-180 cell line was tested in parallel by measuring cell viability using CellTiter-Glo assay (Promega, Madison, WI) in the same assay wells.
Tox21 Assay Protocol Summary:
HRE-bla ME-180 cells were dispensed at 2,000 cells per well in 6 uL of assay medium containing 0.5% dialyzed FBS into black wall/clear-bottom 1536-well plates using a Multidrop Combi (Thermo Scientific, Waltham, MA) dispenser. After the assay plates were incubated at 37C and 5% CO2 for 5 hrs, 23 nL of compounds dissolved in DMSO, positive controls or DMSO only was transferred to each well of the assay plate using a Pintool station (Kalypsys, San Diego, CA). The assay plates were incubated at 37C and 5% CO2 for 17 hrs. One uL of LiveBLAzerTM B/G FRET substrate (CCF4-AM) (Life Technologies) was added to each well using a Flying Reagent Dispenser (FRD, Aurora Discovery, San Diego, CA). After 2 hr incubation at room temperature, fluorescence intensity (405 nm excitation, 460 nm and 530 nm emissions) was measured using an Envision plate reader (PerkinElmer, Shelton, CT). For cytotoxicity, 4 ul/well of CellTiter-Glo reagent was added into the assay plates using an FRD. After 30 min incubation at room temperature, the luminescence intensity was measured using a ViewLux plate reader (PerkinElmer).
Potency is read from the fitted curve at half-maximal effect.

SMILES | Potency
Cc1ccccc1N=C(N)Nc1ccccc1C | inactive
CC1(CN2CCC(n3c(=O)[nH]c4ccccc43)CC2)OCc2ccccc2-n2cccc21 (stereo not given) | 23.9 µM (active)
C/C=C/C=C/C=O | 48.6 µM (active)
Cc1cccc(N(C)C(=S)Oc2ccc3c(c2)CCC3)c1 | inactive
Cc1ccc(Cl)c(Nc2ccccc2C(=O)O)c1Cl | inactive
CCCCOc1ccc(OCCCN2CCOCC2)cc1 | inactive
Cc1[nH]cnc1CN1CCc2c(c3ccccc3n2C)C1=O | inactive
C[C@@H](O)[C@H]1C(=O)N2C(C(=O)O)=C([C@H]3CCCO3)S[C@H]12 | inactive
C[C@]1(Cn2ccnn2)[C@H](C(=O)O)N2C(=O)C[C@H]2S1(=O)=O | inactive
COC(=O)[C@H]1[C@H]2C[C@@H]3c4[nH]c5cc(OC)ccc5c4CCN3C[C@H]2C[C@@H](OC(=O)/C=C/c2ccc(O)c(OC)c2)[C@@H]1OC | inactive
Cc1ccco1 | inactive
CCCCN(CCN(CCCC)C(=O)N1CCOCC1)C(=O)N1CCOCC1 | inactive
O=C(CCc1ccc(O)cc1)c1c(O)cc(O)cc1O | inactive
CCn1cc(C(=O)O)c(=O)c2cc(F)c(N3CCNCC3)cc21 | inactive
CC(C)=CCC/C(C)=C/CC/C(C)=C/CCC(=O)OC/C=C(\C)CCC=C(C)C | inactive
CO/N=C(/C(=O)N[C@@H]1C(=O)N2C(C(=O)O)=C(COC(N)=O)CS[C@H]12)c1ccco1 | inactive
O=C(/C=C/c1ccccc1)OCCc1ccccc1 | inactive
O=C(O)c1ccc(OCCCOc2ccc(C(=O)O)cc2)cc1 | inactive
CN(C(=O)CN(CCO)CC(=O)N(C)C(C)(C)Cc1ccccc1)C(C)(C)Cc1ccccc1 | inactive
O=C(Nc1cccc2c(=O)cc(-c3nn[nH]n3)oc12)c1ccc(OCCCCc2ccccc2)cc1 | 5.35 µM (active)

SMILES | Potency
C[C@@H]1CN(CCCn2c3ccccc3c3ccccc32)C[C@H](C)N1 | 21.3 µM (active)
CCC=CC#N | inactive
C=C1CCC2CC1C2(C)C (stereo not given) | inactive
CN1CCCC(n2nc(Cc3ccc(Cl)cc3)c3ccccc3c2=O)CC1 (stereo not given) | 21.3 µM (active)
Cc1cc(C)cc(N)c1 | inactive
O=[N+]([O-])c1ccc(Nc2ccc(Nc3ccccc3)c(S(=O)(=O)O)c2)c([N+](=O)[O-])c1 | inactive
c1ccc2c(c1)CCc1ccccc1N2 | inactive
C(=C\c1ccccc1)/c1ccccc1 | inactive
COc1cc(C(=O)NC2CCN(C)CC2)ccc1Nc1ncc2c(n1)N(C1CCCC1)CC(F)(F)C(=O)N2C | 20 µM (active)
CC(C)(O)c1ccc(CNC(=O)c2cccnc2Oc2ccc3nonc3c2)cc1 | inactive
Cc1cscn1 | inactive
C[C@]12CC[C@@H]3c4ccc(O)cc4CC[C@H]3[C@@H]1CC[C@@H]2OC(=O)CCC1CCCC1 | inactive
CC(=O)OCC[N+](C)(C)C | inactive
CC1CC(C)C(=O)C1=O (stereo not given) | inactive
CCN(CC)CCNC(=O)COc1ccc(OC)cc1 | inactive
CCCCCCCCC(CCCCCC)C(=O)O (stereo not given) | 43.6 µM (active)
C=C1c2cccc(O)c2C(O)=C2C(=O)[C@]3(O)C(O)=C(C(N)=O)C(=O)[C@@H](N(C)C)[C@@H]3[C@@H](O)[C@H]12 | inactive
CCCC(=O)C(=O)O | inactive
Cc1c(C)c2c(c(C)c1OC(=O)CCC(=O)OCCO)CC[C@@](C)(CCC[C@H](C)CCC[C@H](C)CCCC(C)C)O2 | inactive
Cc1ccccc1S | inactive
